PubChem BioAssay
Values without a mark were called inactive. Activity calls are given as the source filed them.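 The calls were made as follows: active = compounds that lower survival of HCT116 colon cancer cells in the luminescence readout, no numeric limit stated; inactive = the rest.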

Test: HCT116 colon cancer cell growth inhibition, primary screen, CellTiter-Glo luminescence, NPC library (AID 1117342)
Settings: at 20 µM (top of the series)
In the case of `CNC(=O)Oc1cccc2ccccc12`, the inhibition of viability is reported as 5%. With `C1CN2CCC1CC2` the inhibition of viability was 4%. For `Cc1nnc2n1-c1sc(CCc3ccc(CC(C)C)cc3)cc1C(c1ccccc1Cl)=NC2C` (stereo unspecified), the inhibition of viability was 113% (active). With `CCC1(c2ccccc2)C(=O)N(COC)C(=O)N(COC)C1=O` the inhibition of viability was 96.3% (active). In the case of `C[C@@]12CCCCC[C@@H](Cc3ccc(O)cc31)[C@H]2N`, the inhibition of viability is reported as 13.4%. For `CCN(CC)C(=O)N[C@@H]1C=C2c3cccc4[nH]cc(c34)C[C@@H]2N(C)C1`, the inhibition of viability was 12.2%. Work on `O=C(NC(O)C(Cl)(Cl)Cl)NC(O)C(Cl)(Cl)Cl` (stereo unspecified) yielded an inhibition of viability of 7.9%. For `CCCCCCCCCCCCNCCNCCNCC(=O)O`, the inhibition of viability was 99.3% (active). With `O=C(N[C@H]1N=C(c2ccccc2F)c2cccc3c2N(CC3)C1=O)c1cc2ccccc2[nH]1` the inhibition of viability was 54.9% (active). With `CCOP(=S)(OCC)O/N=C(\C#N)c1ccccc1` the inhibition of viability was 0.2%. For `OCCOc1ccccc1`, the inhibition of viability was -10.6%. `Cc1c(Cl)c(=O)oc2cc(OP(=O)(OCCCl)OCCCl)ccc12` gave an inhibition of viability of 35.4%. `CCCN(CCC)C(=O)Cc1c(-c2ccc(Cl)cc2)nc2ccc(Cl)cn12` showed an inhibition of viability of 49.5%. With `O=C(CCl)c1ccc(Cl)cc1Cl` the inhibition of viability was 88.3% (active). In the case of `COP(=S)(OC)Oc1ccc(S(=O)(=O)N(C)C)cc1`, the inhibition of viability is reported as 4.9%. For `Nc1ccccc1C(=O)OCC(O)CO` (stereo unspecified), the inhibition of viability was -0.1%. In the case of `C[N+]1(CCF)[C@@H]2CC[C@H]1CC(OC(=O)C(O)(c1ccccc1)c1ccccc1)C2` (stereo partly specified), the inhibition of viability is reported as 5.8%. `Nc1ccccc1` showed an inhibition of viability of -9.9%. `CCOC(=O)NC(O)C(Cl)(Cl)Cl` (stereo unspecified) showed an inhibition of viability of -2.5%. `Oc1ccc(Cl)cc1Cc1ccccc1` showed an inhibition of viability of -2.2%. Work on `C[C@]12C[C@@H]3S[C@H]3C[C@@H]1CC[C@H]1[C@H]3CC[C@@H](O)[C@@]3(C)CC[C@@H]12` yielded an inhibition of viability of 18.8%. Work on `C[C@]12CC[C@H]3[C@@H](CCC4=CC(=O)CC[C@@H]43)[C@@H]1CC[C@@H]2OC(=O)CCc1ccco1` yielded an inhibition of viability of 23.6%. In the case of `O=C1OC(c2ccc(O)c(S(=O)(=O)O)c2)(c2ccc(O)c(S(=O)(=O)O)c2)c2c(Br)c(Br)c(Br)c(Br)c21`, the inhibition of viability is reported as -59%. Molecule `COc1cc(CC#N)cc(OC)c1OC` has an inhibition of viability of 22.6%. For `CC(C)=CC1C(C(=O)OCN2C(=O)C3=C(CCCC3)C2=O)C1(C)C` (stereo unspecified), the inhibition of viability was 38.2%. Molecule `COP(=S)(OC)Oc1ccc(S(N)(=O)=O)cc1` has an inhibition of viability of -18.1%. For `CN1C2CCC(C)(C)C1CC(OC(=O)C(O)(c1cccs1)c1cccs1)C2` (stereo unspecified), the inhibition of viability was 27.8%. With `C[C@]12CC[C@H]3[C@@H](CC=C4C[C@@H](O)CC[C@@]43C)[C@@H]1CC[C@@H]2O` the inhibition of viability was 5.2%. `CN1CCC(O)(c2ccc(F)cc2)C(C(=O)c2ccc(F)cc2)C1` (stereo unspecified) showed an inhibition of viability of 4.35%. With `CC(=O)O[C@H]1C[C@H](O[C@H]2[C@@H](O)C[C@H](O[C@@H]3[C@@H](O)C[C@H](O[C@H]4CC[C@@]5(C)[C@H](CC[C@@H]6[C@H]5C[C@@H](O)[C@]5(C)[C@@H](C7=CC(=O)OC7)CC[C@]65O)C4)O[C@@H]3C)O[C@@H]2C)O[C@H](C)[C@H]1O[C@@H]1O[C@H](CO)[C@@H](O)[C@H](O)[C@@H]1O` the inhibition of viability was 46.8% (active). For `CNC(C)[C@@H](O)c1ccc(O)cc1` (stereo partly specified), the inhibition of viability was 3.4%. With `CCOC(=O)C(c1c(O)c2ccccc2oc1=O)c1c(O)c2ccccc2oc1=O` the inhibition of viability was 5.5%. For `COC(=O)c1cncn1C(C)c1ccccc1` (stereo unspecified), the inhibition of viability was -8.6%. Molecule `ClCCCN1CCN(c2cccc(Cl)c2)CC1` has an inhibition of viability of 42.8%. For `CC(C(O)c1ccccc1)N(C)C/C=C/c1ccccc1` (stereo unspecified), the inhibition of viability was 60.9% (active). `O=c1[nH]c2ccccc2n1C1CCNCC1` gave an inhibition of viability of -8.2%.
